DT40 TDP1 no CPT: qHTS for Inhibitors of human tyrosyl-DNA phosphodiesterase 1 (TDP1): qHTS in cells in absence of CPT; DT40 Tdp1-/- hTDP1 cells, no CPT, ATP luminescence, 48 h; Potency, µM (doses to about 46.2 µM), inactives show at the top dose activity change, negative = growth inhibition, most hits filed as inhibitors; actives 15% (n = 420,000); AID 686978, 2013; note: potency is the fitted concentration of half-maximal effect; % is set by controls: 0 for no effect and ±100 for the full control effect; nearly all actives have a fitted effect of over 55% in size
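Compound effects on proliferation are scored in DT40 Tdp1-/-;hTDP1 cells in the absence of CPT. ATP levels (CellTiter-Glo luminescence) are recorded after a ≥48 hr, 37 °C incubation.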
IL-1B inflam inh: blocks inflammasome-driven IL-1 beta release. activity change, % at 57.5 µM. THP-1 LPS/ATP IL-1B secretion, AlphaLISA, 16 h; active compounds read low. actives 4.7% (n = 360,000). AID 743279; in the data active = activity change below about -50%; inconclusive = mostly about -30% to -49%; note: % is set by controls: 0 for no effect and ±100 for the full control effect
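Secreted IL-1B measured by AlphaLISA bead assay after 16 h compound exposure of THP-1 cells; compounds (final up to 57.5 uM) added 1 h before LPS (250 ng/mL) and ATP (1.25 mM) stimulation; lower signal means less secretion.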
DT40 TDP1 CPT: growth inhibition of DT40 Tdp1-/-;hTDP1 cells with camptothecin (screen for TDP1 inhibitors); chicken DT40 Tdp1-/-;hTDP1 cells + 20 nM CPT, ATP luminescence, 48 h; Potency, µM (top dose mostly 46.2 µM), without a hit: top-dose activity change, negative = growth inhibition, usual class: inhibitors; actives 12% (n = 420,000); AID 686979; note: potency is the fitted concentration of half-maximal effect; % is set by controls: 0 for no effect and ±100 for the full control effect; nearly all actives have a fitted effect of over 55% in size
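Chicken DT40 Tdp1-/- cells stably complemented with human TDP1 were seeded at 400 cells/well in medium containing 20 nM camptothecin, exposed to pin-transferred compounds, and grown at 37 °C for at least 48 hr. Viability was read as ATP luminescence.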
BCR signal inh: blocks chronic active B-cell receptor signaling. actives 0.05% (n = 340,000). AID 493014. Potency, µM (titrated, usually from 46.1 µM), inactives show at the top dose activity change, negative = inhibition, hits mostly inhibitors. ABC-DLBCL IkBa-CBG/CBR reporter, luminescence ratio, 4 h; active = well fitted inhibition curve with a large enough effect in the signal ratio, with a control signal flat, not every such curve was filed as active; inconclusive = small, poorly fitted or top-dose-only effect, or effect the other way, or a change in a side signal; the % refers to the signal ratio;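 note: potency is the fitted concentration of half-maximal effect; plate controls were basal doxycycline-induced cells for no effect and cells given 10 µM MG132 for full effect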
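Concentration-response series (up to 46 uM) were applied to TMD8 dual-reporter cells for 4 h at 37C with doxycycline. Green/red ratio, after filter-overlap correction, defined %Activity; red signal alone was normalised to basal cells and zero luminescence.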
MCF10A rereplic: induces DNA re-replication in MCF 10a normal breast cells. MCF 10A DNA re-replication, Hoechst nuclear intensity, 48 h. Potency, µM (series often up to 46.1 µM), without a hit: top-dose activity, positive = re-replication, actives largely listed as activators. actives 2.9% (n = 350,000). AID 624296; note: potency is the fitted concentration of half-maximal effect; % of control where 0% means no effect; nearly all actives have a fitted effect of over 50% in size
SW480 rerep: induces DNA re-replication in SW480 colon adenocarcinoma cells; SW480 DNA re-replication, Hoechst DNA content imaging, 48 h; AID 624297; actives 1.8% (n = 340,000); Potency, µM (doses to about 46.1 µM), inactives show top-dose re-replication activation, usual class: activators; note: potency is the fitted concentration of half-maximal effect; % of control where 0% means no effect; nearly all actives have a fitted effect of over 55% in size
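Per well, 250 cells were exposed to pinned compound for 48 hr. Nuclear DNA was visualised with Hoechst (40 min, 37 C) and total object intensity recorded by fluorescence scanning.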
* = called active by the depositor; i = inactive; ? = inconclusive; . = no result given. Shown are actives, neighbours in structure and some others; about 19% of the full set was active somewhere. Unless noted, calls come from the whole dose curve; as a rule, active = well fitted curve in the direction sought with a large enough effect; inconclusive = small, poorly fitted or top-dose-only effect, or another doubt; inactive = no such curve, though single readings can be large; an effect the other way counts as inactive or inconclusive.

SMILES	DT40 TDP1 no CPT	IL-1B inflam inh	DT40 TDP1 CPT	BCR signal inh	MCF10A rereplic	SW480 rerep
Cc1ccc(Cc2c(C)nc3nc(SCC(=O)NCc4ccco4)nn3c2C)cc1	4.61µM*	45.9	3.26µM*	?	6.51µM*	?
CCC(C)Sc1ccc(-c2nc3ccc(C)cn3c2NCc2ccccc2)cc1OC (centres undefined)	16.4µM*	-99.6*	20.6µM*	?	6.51µM*	?
COc1cccc(/C=C2/SC(=S)N(CCCC(=O)Nc3ccc(O)cc3)C2=O)c1	?	-84.8*	?	?	8.5%	?
CN(C)c1ccc(/C=C/c2cc(Cl)nc3ccccc23)cc1	-29.1%	.	?	.	.	.
COc1cc(C2c3c(oc4ccc(C)cc4c3=O)C(=O)N2c2cc(C)ccn2)cc(OC)c1OC (centres undefined)	.	.	.	-1.4%	.	.
CCOC(=O)[C@]12CCCC=C1N(CCc1ccc(OC)c(OC)c1)C(=O)[C@H](CC(=O)N1CCCC1)C2	9.2µM*	-11.0	11.6µM*	.	.	.
COc1ccc(C(=O)Nc2cccc(C(=O)NCc3ccccc3)c2)cc1	?	3.6	20.6µM*	0.6%	13.1%	8.9%
COc1ccc(-c2noc(CN3CCN(c4ccccc4)CC3)n2)cc1	-22.4%	17.4	?	-0.5%	7.8%	-0.3%
O=C(NC1CCCCCC1)C1CCN(C(=O)c2cccc(Cl)c2)CC1	-2.2%	4.2	-19.2%	-1.4%	?	-1.7%
COc1ccc(C(=O)OCC(=O)c2ccc3c(c2)NC(=O)CO3)cc1OC	8.4%	5.4	1.2%	6.6%	2.9%	-6.7%
COc1ccc(C(CNC(=O)c2cc(F)c(F)c(F)c2F)N2CCOCC2)cc1 (centres undefined)	?	-95.2*	?	-10.4%	0.0%	-5.6%
O=C(Nc1cccc(S(=O)(=O)NC2=NCCCCC2)c1)c1ccc(Cl)cc1	11.6µM*	-7.6	23.1µM*	?	-3.8%	-0.3%
CCCCCCCCCCC[N+](C)(C)CC/C=C1/c2ccccc2Sc2ccc(Cl)cc21	2.59µM*	-67.0*	5.8µM*	?	18.9%	-0.8%
CC1CN(c2nc3ccccc3nc2NS(=O)(=O)c2ccccc2)CC(C)O1 (centres undefined)	-7.7%	12.1	-14.3%	-0.3%	-30.5%	0.2%
CCc1nnc(NS(=O)(=O)c2ccc(NC(=O)c3cccc(OC)c3)cc2)s1	27.6%	6.7	5.8%	2.5%	2.1%	0.5%
CC(C)[C@H](N)C(=O)N1CCC(C(=O)N[C@@H](Cc2ccccc2)C(=O)NCc2ccc(F)cc2)CC1	0.0%	-3.5	-1.1%	4.3%	1.0%	-2.1%
CN1OC[C@@H]2CN(Cc3ccc(Cl)cc3)[C@H](c3cccc(Br)c3)C[C@@H]21	16.4µM*	-3.6	?	.	?	-37.3%
CCc1nc2ccc(C(=O)N(C)Cc3ccccc3)cn2c1N(CC)CCN(C)C	5.3%	-2.6	-3.7%	.	.	.
CCN(CC)CCN(Cc1cc2cc(C)c(C)cc2[nH]c1=O)C(=S)NCc1ccco1	-19.7%	-141.9*	-24.3%	?	0.1%	0.9%
O=C(COC(=O)CN1C(=O)c2ccccc2C1=O)Nc1cccc(F)c1	-0.7%	35.6	-23.9%	?	0.1%	-7.3%
COC(=O)CCCn1cc(CN2CC(N3CCN(CCN(C)C)CC3)CS2(=O)=O)nn1 (centres undefined)	-23.3%	50.5	2.4%	.	.	.
COc1ccc(CCNC(=O)Nc2cccs2)c(OC)c1	-0.8%	23.1	-7.6%	?	-7.9%	-8.2%
CC1CCN(C(=O)C2CCN(S(=O)(=O)c3cc(Cl)ccc3Cl)CC2)CC1	20.6µM*	-66.1*	?	0.0%	-5.5%	8.0%
CC(=O)N/C(=C\c1ccccc1)C(=O)OC(C)C(=O)NCc1ccccc1 (centres undefined)	-18.9%	4.5	-10.8%	9.0%	0.1%	-17.3%

Compound activity: PubChem BioAssay, National Center for Advancing Translational Sciences (NCATS)
